# Measured values: publication doi:10.1101/2024.03.05.583629
# Molecular target: pT7_6His-AlfaTag-HOXD13 (human, UniProt P35453 263-343)
# Experiment: PADIT-seq
# Details: dsDNA, one strand shown
# Chain of pT7_6His-AlfaTag-HOXD13 (P35453 263-343): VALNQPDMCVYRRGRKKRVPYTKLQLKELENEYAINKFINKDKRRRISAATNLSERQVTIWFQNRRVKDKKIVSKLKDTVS
row,Sequence,binding signal [log2FC]
1,CTCGAGGATATCAAGATCTGGCCTCGGCGTTTTAGGGGGAACCTCTAGCTAGCCGACTCACTATAGGGATAATCGCCCTGAGCAAAGACC,1.59 ± 0.0927
2,CTCGAGGATATCAAGATCTGGCCTCGGCCGCTAACGCGGAACCTCTAGCTAGCCGACTCACTATAGGGATAATCGCCCTGAGCAAAGACC,-0.899 ± 0.132
3,CTCGAGGATATCAAGATCTGGCCTCGGCCGGCTAAAAGGAACCTCTAGCTAGCCGACTCACTATAGGGATAATCGCCCTGAGCAAAGACC,-0.621 ± 0.107
4,CTCGAGGATATCAAGATCTGGCCTCGGCGTTTTATCAGGAACCTCTAGCTAGCCGACTCACTATAGGGATAATCGCCCTGAGCAAAGACC,2.41 ± 0.0928
5,CTCGAGGATATCAAGATCTGGCCTCGGCGACTTAAAAGGAACCTCTAGCTAGCCGACTCACTATAGGGATAATCGCCCTGAGCAAAGACC,0.297 ± 0.0744
6,CTCGAGGATATCAAGATCTGGCCTCGGCCTTTTAGCTGGAACCTCTAGCTAGCCGACTCACTATAGGGATAATCGCCCTGAGCAAAGACC,-0.366 ± 0.11
7,CTCGAGGATATCAAGATCTGGCCTCGGCCGGGTAAAAGGAACCTCTAGCTAGCCGACTCACTATAGGGATAATCGCCCTGAGCAAAGACC,-0.304 ± 0.0906
8,CTCGAGGATATCAAGATCTGGCCTCGGCAATATAAAAGGAACCTCTAGCTAGCCGACTCACTATAGGGATAATCGCCCTGAGCAAAGACC,2.41 ± 0.0826
9,CTCGAGGATATCAAGATCTGGCCTCGGCGAAATAAAAGGAACCTCTAGCTAGCCGACTCACTATAGGGATAATCGCCCTGAGCAAAGACC,1.47 ± 0.0776
10,CTCGAGGATATCAAGATCTGGCCTCGGCGATATAAAAGGAACCTCTAGCTAGCCGACTCACTATAGGGATAATCGCCCTGAGCAAAGACC,1.99 ± 0.0693
11,CTCGAGGATATCAAGATCTGGCCTCGGCATTTTAGTGGGAACCTCTAGCTAGCCGACTCACTATAGGGATAATCGCCCTGAGCAAAGACC,1.61 ± 0.0939
12,CTCGAGGATATCAAGATCTGGCCTCGGCGTTTTAAACGGAACCTCTAGCTAGCCGACTCACTATAGGGATAATCGCCCTGAGCAAAGACC,0.884 ± 0.0954
13,CTCGAGGATATCAAGATCTGGCCTCGGCGTGGTAAAAGGAACCTCTAGCTAGCCGACTCACTATAGGGATAATCGCCCTGAGCAAAGACC,1.02 ± 0.077
14,CTCGAGGATATCAAGATCTGGCCTCGGCGCGTAAGCGGGAACCTCTAGCTAGCCGACTCACTATAGGGATAATCGCCCTGAGCAAAGACC,-0.575 ± 0.113
15,CTCGAGGATATCAAGATCTGGCCTCGGCGGACTAAAAGGAACCTCTAGCTAGCCGACTCACTATAGGGATAATCGCCCTGAGCAAAGACC,-0.896 ± 0.106
16,CTCGAGGATATCAAGATCTGGCCTCGGCAAGGTAAAAGGAACCTCTAGCTAGCCGACTCACTATAGGGATAATCGCCCTGAGCAAAGACC,-0.357 ± 0.0936
17,CTCGAGGATATCAAGATCTGGCCTCGGCAATGTAAAAGGAACCTCTAGCTAGCCGACTCACTATAGGGATAATCGCCCTGAGCAAAGACC,0.947 ± 0.0815
18,CTCGAGGATATCAAGATCTGGCCTCGGCGCGATAAAAGGAACCTCTAGCTAGCCGACTCACTATAGGGATAATCGCCCTGAGCAAAGACC,1.22 ± 0.0747
19,CTCGAGGATATCAAGATCTGGCCTCGGCTCGATAAAAGGAACCTCTAGCTAGCCGACTCACTATAGGGATAATCGCCCTGAGCAAAGACC,1.03 ± 0.106
20,CTCGAGGATATCAAGATCTGGCCTCGGCTACTGGGCGGGAACCTCTAGCTAGCCGACTCACTATAGGGATAATCGCCCTGAGCAAAGACC,-1.09 ± 0.112

row,Sequence,binding signal [log2FC]
1,CTCGAGGATATCAAGATCTGGCCTCGGCTCCGTAAAAGGAACCTCTAGCTAGCCGACTCACTATAGGGATAATCGCCCTGAGCAAAGACC,1.22 ± 0.0847
2,CTCGAGGATATCAAGATCTGGCCTCGGCGTCCTAAAAGGAACCTCTAGCTAGCCGACTCACTATAGGGATAATCGCCCTGAGCAAAGACC,0.117 ± 0.0783
3,CTCGAGGATATCAAGATCTGGCCTCGGCGTTTTAGTCGGAACCTCTAGCTAGCCGACTCACTATAGGGATAATCGCCCTGAGCAAAGACC,-0.506 ± 0.12
4,CTCGAGGATATCAAGATCTGGCCTCGGCCACTTAAAAGGAACCTCTAGCTAGCCGACTCACTATAGGGATAATCGCCCTGAGCAAAGACC,1.17 ± 0.0931
5,CTCGAGGATATCAAGATCTGGCCTCGGCTTGTTAAAAGGAACCTCTAGCTAGCCGACTCACTATAGGGATAATCGCCCTGAGCAAAGACC,3.01 ± 0.0792
6,CTCGAGGATATCAAGATCTGGCCTCGGCGCGTTAAAAGGAACCTCTAGCTAGCCGACTCACTATAGGGATAATCGCCCTGAGCAAAGACC,1.22 ± 0.079
7,CTCGAGGATATCAAGATCTGGCCTCGGCGGATTAAAAGGAACCTCTAGCTAGCCGACTCACTATAGGGATAATCGCCCTGAGCAAAGACC,1.17 ± 0.076
8,CTCGAGGATATCAAGATCTGGCCTCGGCCTTTTAACAGGAACCTCTAGCTAGCCGACTCACTATAGGGATAATCGCCCTGAGCAAAGACC,1.89 ± 0.0877
9,CTCGAGGATATCAAGATCTGGCCTCGGCATTTTATCAGGAACCTCTAGCTAGCCGACTCACTATAGGGATAATCGCCCTGAGCAAAGACC,2.32 ± 0.0735
10,CTCGAGGATATCAAGATCTGGCCTCGGCGATCTAAAAGGAACCTCTAGCTAGCCGACTCACTATAGGGATAATCGCCCTGAGCAAAGACC,-0.592 ± 0.0883
11,CTCGAGGATATCAAGATCTGGCCTCGGCTATTTAAAAGGAACCTCTAGCTAGCCGACTCACTATAGGGATAATCGCCCTGAGCAAAGACC,2.42 ± 0.0909
12,CTCGAGGATATCAAGATCTGGCCTCGGCGTTCTAAAAGGAACCTCTAGCTAGCCGACTCACTATAGGGATAATCGCCCTGAGCAAAGACC,-0.197 ± 0.0802
13,CTCGAGGATATCAAGATCTGGCCTCGGCCGTATAAAAGGAACCTCTAGCTAGCCGACTCACTATAGGGATAATCGCCCTGAGCAAAGACC,2.31 ± 0.0858
14,CTCGAGGATATCAAGATCTGGCCTCGGCTTTTTAACAGGAACCTCTAGCTAGCCGACTCACTATAGGGATAATCGCCCTGAGCAAAGACC,2.05 ± 0.0793
15,CTCGAGGATATCAAGATCTGGCCTCGGCTTTTTATCCGGAACCTCTAGCTAGCCGACTCACTATAGGGATAATCGCCCTGAGCAAAGACC,1.15 ± 0.0852
16,CTCGAGGATATCAAGATCTGGCCTCGGCACCCCACGCGGAACCTCTAGCTAGCCGACTCACTATAGGGATAATCGCCCTGAGCAAAGACC,-1.03 ± 0.136
17,CTCGAGGATATCAAGATCTGGCCTCGGCGATCCACGCGGAACCTCTAGCTAGCCGACTCACTATAGGGATAATCGCCCTGAGCAAAGACC,-1.01 ± 0.105
18,CTCGAGGATATCAAGATCTGGCCTCGGCCCTCTAAAAGGAACCTCTAGCTAGCCGACTCACTATAGGGATAATCGCCCTGAGCAAAGACC,0.681 ± 0.104
19,CTCGAGGATATCAAGATCTGGCCTCGGCCGCCCAGAGGGAACCTCTAGCTAGCCGACTCACTATAGGGATAATCGCCCTGAGCAAAGACC,-1.03 ± 0.139
